# Screens as filed in PubChem.
# Rows were chosen to be rich in hits. Some 2.9% of all compounds tested hit in one or more screens of this group.
# PLCg1 inh = inhibitors of human phospholipase C gamma1 | purified PLC-gamma1, fluorogenic substrate, fluorescence | P19174 | inhibition, % at 12.2 µM | actives 0.84% (n = 370,000) | AID 720700; in the data active means inhibition above about 9.5%
# Target sequence (P19174 whole entry, looked up): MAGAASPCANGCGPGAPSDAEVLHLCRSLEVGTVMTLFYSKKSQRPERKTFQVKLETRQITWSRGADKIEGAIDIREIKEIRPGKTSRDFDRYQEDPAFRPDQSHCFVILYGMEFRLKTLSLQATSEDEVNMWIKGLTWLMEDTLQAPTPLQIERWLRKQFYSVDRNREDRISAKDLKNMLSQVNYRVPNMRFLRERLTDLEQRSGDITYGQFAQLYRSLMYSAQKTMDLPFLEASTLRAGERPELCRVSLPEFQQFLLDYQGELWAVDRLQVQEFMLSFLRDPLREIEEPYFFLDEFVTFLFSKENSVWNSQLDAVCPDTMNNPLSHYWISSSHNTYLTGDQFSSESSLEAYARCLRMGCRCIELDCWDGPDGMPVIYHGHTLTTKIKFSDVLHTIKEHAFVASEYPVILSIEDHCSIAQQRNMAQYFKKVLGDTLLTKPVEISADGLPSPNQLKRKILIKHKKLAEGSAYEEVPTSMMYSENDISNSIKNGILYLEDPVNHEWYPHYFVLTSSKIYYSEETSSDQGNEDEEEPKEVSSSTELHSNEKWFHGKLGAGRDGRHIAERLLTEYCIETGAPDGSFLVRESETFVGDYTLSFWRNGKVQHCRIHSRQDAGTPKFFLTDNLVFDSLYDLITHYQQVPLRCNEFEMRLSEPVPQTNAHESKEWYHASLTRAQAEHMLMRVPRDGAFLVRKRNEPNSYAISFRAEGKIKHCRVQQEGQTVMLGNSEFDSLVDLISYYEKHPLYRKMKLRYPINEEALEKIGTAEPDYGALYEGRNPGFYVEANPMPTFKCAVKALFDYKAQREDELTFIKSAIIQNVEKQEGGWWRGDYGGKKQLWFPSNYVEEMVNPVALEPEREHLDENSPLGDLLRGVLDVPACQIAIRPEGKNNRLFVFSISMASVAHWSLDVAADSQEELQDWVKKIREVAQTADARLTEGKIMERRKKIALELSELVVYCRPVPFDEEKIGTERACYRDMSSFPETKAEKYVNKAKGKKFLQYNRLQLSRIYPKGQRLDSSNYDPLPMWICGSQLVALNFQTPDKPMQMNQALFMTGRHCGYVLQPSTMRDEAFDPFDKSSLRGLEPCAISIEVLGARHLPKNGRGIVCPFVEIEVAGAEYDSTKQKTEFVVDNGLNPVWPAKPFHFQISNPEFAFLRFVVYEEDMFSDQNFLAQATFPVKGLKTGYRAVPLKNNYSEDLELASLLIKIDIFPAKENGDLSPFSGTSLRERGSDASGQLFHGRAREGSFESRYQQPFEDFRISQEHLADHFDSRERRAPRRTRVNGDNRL
# ADAM17 inh = inhibits human ADAM17; P78536; recombinant ADAM17, EDANS/DABCYL FRET peptide cleavage; inhibition, % at 6.95 µM; actives 0.83% (n = 370,000); AID 720648;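 active means inhibition above the mean of compounds lying between control limits plus 3 SD, set per campaign, cut at about 8.5% in these data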;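 further: 0% = DMSO-only wells as the low control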
# ADAM10 inh = ADAM10 inhibition, QFRET primary screen; recombinant ADAM10, EDANS/DABCYL FRET peptide cleavage, 3 h; actives 0.62% (n = 370,000); inhibition, % at 7 µM; O14672;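 active means inhibition above a per-campaign cutoff equal to the mean of compounds falling between control-based bounds plus 3 SD, cut at about 20% in these data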;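 further: 0% = DMSO wells while the 100% control is not disclosed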
# PLC-beta3 inh = PLC-beta3 (human) inhibition, primary screen. Purified PLC-beta3, fluorogenic substrate, fluorescence. inhibition, % at 12.2 µM. AID 720704. actives 0.18% (n = 370,000). Q01970; in the data active means inhibition above about 11%;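 further: 0% = median of compound wells on plate and 100% = full blocker control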
# KLK7 zymogen act = proKLK7 (human) activation, primary screen; purified proKLK7, EDANS-DABCYL substrate fluorescence; 100% is mature enzyme control, 0% vehicle; P49862; AID 652039; activation, % at 7 µM; actives 0.9% (n = 370,000);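 active means activation above the mean of all tested compounds plus 3 SD, computed per campaign excluding outliers beyond control limits, cut at about 13% in these data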
# proKLK7 act conf = confirmation of human kallikrein-7 zymogen activators; activation, % at 7 µM; shares compounds with KLK7 zymogen act; purified proKLK7, EDANS-DABCYL substrate fluorescence; scaled: vehicle 0, mature enzyme 100; actives 68% (n = 3,200); AID 686949;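 active means activation, as change over the incubation, above the mean of all tested compounds plus 3 SD, cut at about 13% in these data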
# EDANS interfere = fluorescence interference counter-screen for KLK7 activators; shares compounds with KLK7 zymogen act; EDANS-DABCYL substrate fluorescence interference, no enzyme, 4 h; solvent 0%, active enzyme control 100%; activation, % at 7 µM; actives 80% (n = 3,200); AID 686952;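 active means activation above the all-compound mean plus 3 SD, ignoring values outside control-based bounds, cut at about 4.8% in these data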;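 further: value is the 4 h activation minus the activation read at time zero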
# EDANS interf = optically interferes with EDANS-DABCYL fluorescence, kallikrein-7 activator counter-screen. shares compounds with KLK7 zymogen act. EDANS-DABCYL peptide fluorescence interference, no enzyme. EC50, µM. actives 20% (n = 250);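 active means compounds that raise the fluorescence signal in this interference counterscreen, with EC50 at or below 10 µM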;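 further: intact quenched peptide substrate alone read at 355 nm excitation and 520 nm emission; signal is fluorescence gain from T0 to T4 after four hours at room temperature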
# The depositor's hits bear a star; i = inactive; / = no result shown; ! = not active in a repeat.
SMILES,PLCg1 inh,ADAM17 inh,ADAM10 inh,PLC-beta3 inh,KLK7 zymogen act,proKLK7 act conf,EDANS interfere,others
Cc1ccc(/C=C/S(=O)(=O)NCc2ccc(F)cc2)cc1,-1,-1,4,-2,1,/,/,
COc1cc(NS(=O)(=O)c2ccc(NC(=O)COc3ccccc3C)cc2)nc(OC)n1,1,0,1,2,0,/,/,
Cc1cc(OCC(=O)NCCc2ccc(S(N)(=O)=O)cc2)c2c(C)c(C)c(=O)oc2c1,-19,-10,-63,-36,-12,/,/,
CC(C)(C)c1ccc(Oc2cccc(C3CC(=O)C(C4NCCc5ccccc54)C(=O)C3n3cncn3)c2)cc1 (stereo not given),-5,0,6,-4,0,/,/,
CC(=O)N[C@H]1C[C@@H]2O[C@H](CO)CC[C@@H]2O[C@@H]1CCc1ccc(-c2ccc(F)cc2)cc1,1,-3,-7,-3,1,/,/,
CN(Cc1ccccc1)C(=O)c1[nH]cnc1C(=O)NCc1ccc(CNC(=O)OC(C)(C)C)cc1,-1,1,5,6,0,/,/,
O=C(NCCCN1CCOCC1)c1cc2c(s1)-c1ccccc1OC2,i,i,i,i,47*,68*,65*,
CNc1ccc(/C=C\CCCO)cn1,-203,-340,i,-277,16*,15*,18*,
CN(C)S(=O)(=O)c1cccc(-c2cn3cccnc3n2)c1,i,i,i,i,39*,57*,62*,
CC(C)C[C@H]1COc2cc(Br)ccc2S(=O)(=O)N1Cc1cn(Cc2ccc(C(F)(F)F)cc2)nn1,-2,-3,-3,0,0,/,/,
CCc1nnn2c1Cn1c3ccccc3c(=O)n1[C@@H](C)C2,-28,-76,-293,-39,2,/,/,
OCC1(Cc2ccc(F)cc2F)CCCN(CCCc2ccccc2)C1 (stereo not given),3,0,5,-5,0,/,/,
Cc1c(O)ccc2cc(S(=O)(=O)c3ccccc3)c(=O)oc12,i,i,i,i,45*,70*,73*,
N#Cc1c(N2CCCCC2)nc(N)c2c(N)nc3c(c12)CC(CCl)O3 (stereo not given),i,-181,i,i,14*,-149,-159,
Cc1cccc(N=C2NC(=O)C(CO)(CO)S2)c1,0,-3,-3,-6,0,/,/,
CCOCCCn1c(=N)c(S(=O)(=O)c2ccc(C)cc2)cc2c(=O)n3cc(C)ccc3nc21,-21,-29,-69,-35,0,/,/,
CCCC(O)(c1ccccc1)C(CN1CCOCC1)c1ccccc1 (stereo not given),2,-1,-3,0,-1,/,/,
CC1(c2ccccc2)NC(=O)N(NC(=O)COC(=O)c2cc(Br)ccc2O)C1=O (stereo not given),-4,-3,-3,-7,28*,34*,38*,
CCOC(=O)c1cnc2ccc(Br)cc2c1NCCO,6,0,7,4,0,/,/,
COC(=O)c1cc(NC(=O)CN(c2ccccc2OC)S(=O)(=O)c2ccccc2)ccc1Cl,0,8,12,-1,0,/,/,
O=C(Nc1c(-c2ccccc2)nc2ncccn12)C1CC1,i,-237,i,i,28*,28*,34*,
CCn1cc(C2C(C(=O)Nc3cc(C)ccn3)=C(C)NC3=C2C(=O)CC(C)(C)C3)c(C)n1 (stereo not given),-441,-214,i,-402,20*,8,15*,
CCOc1ccc2c(=O)c(Oc3ccccc3OCC)coc2c1,-8,0,-9,-15,0,/,/,
O=C(c1cc(-c2ccco2)nc2ccccc12)N1CCCC(C(F)(F)F)C1 (stereo not given),i,i,i,i,48*,66*,67*,
CCc1cc(=O)oc2c(C)c(O)c(CN3CCCCC3)cc12,i,i,i,i,49*,64*,79*,
SMILES,PLCg1 inh,ADAM17 inh,ADAM10 inh,PLC-beta3 inh,KLK7 zymogen act,proKLK7 act conf,EDANS interfere,others
Cc1cccc(NC(=O)C2CCCN(c3nnc(-n4cccc4)s3)C2)c1C (stereo not given),-1,-4,-12,8,0,/,/,
O=C(c1cccs1)N1C(=O)c2cccc3cccc1c23,-152,-23,-39,-225,32*,-1,-12,
O=C(COC(=O)c1cc(Cl)ccc1O)NNC(=O)c1ccccc1F,-18,-10,-28,-19,86*,137*,124*,
COc1ccc(OC)c(CN2C(=O)CN(S(C)(=O)=O)CC2(C)C(=O)Nc2c(C)cccc2C)c1 (stereo not given),-1,-3,-19,1,0,/,/,
CC1CCCN(CCCNC(=O)c2coc3nc4ccccc4nc23)C1 (stereo not given),-302,-460,i,-354,30*,50*,76*,
COC(=O)c1ccc(C2C(C#N)=C(C)NC3=C2C(=O)CC(C)(C)C3)cc1 (stereo not given),i,i,i,i,36*,43*,30*,EDANS interf=>70
Cc1ccc(N2CCN(C(=O)C(=O)c3ccc4c(c3)OCO4)CC2)cc1,-1,-4,-5,-6,1,/,/,
CCOC(=O)c1cc2c(=O)n3ccccc3nc2n(C(C)C)c1=NC(=O)c1ccco1,-469,i,i,i,44*,59*,51*,
CC1=Nc2ccc(C)cc2/C1=C/c1c(N)n2oc(C)cc2nc1=O,-8,-19,-28,-10,48*!,25*,35*,
COc1ccc2c(c1)CNC2CS(=O)(=O)NCCc1ccccc1 (stereo not given),-26,-21,-83,-34,-1,/,/,
NC(=S)NNc1ccnc2cc(Cl)ccc12,-3,-2,-2,-3,16*,20*,21*,
CCOC(=O)CC1C(=O)NCCN1C(=O)c1cc2c(=O)n3cccc(C)c3nc2s1 (stereo not given),-494,i,i,i,43*,25*,32*,
COc1ccc(-n2c(O)c(/C=N/NS(=O)(=O)c3ccc(C)cc3)c3ccccc3c2=O)cc1OC,-224,-47,-111,-258,48*,0,0,
Cc1ccsc1S(=O)(=O)n1c(CN2CCOCC2)nc2ccccc21,0,-2,-6,1,0,/,/,
Cc1ccc2nc(N3CCN(C(=O)c4ccco4)CC3)c3nncn3c2c1,-4,-3,-4,-12,0,/,/,
COc1ccc(C(C(=O)NC2CCCCC2)N(C(=O)c2sc(C)nc2C)c2ccccc2)cc1 (stereo not given),1,0,2,1,0,/,/,
Cc1cc(-c2nc3ccccc3o2)c2ccccc2n1,-24,-52,-216,-33,2,/,/,
Cc1ccc(C=Nc2ccccc2C(N)=O)cc1,-407,-389,i,i,19*,40*,31*,EDANS interf=>70
COc1ccccc1-c1c(C)oc2c(CN3CCN(C)CC3)c(O)ccc2c1=O,i,i,i,i,62*,60*,74*,
COCCN1CCn2c(nc3cc(NC(=O)NC4CCCCC4)ccc32)C1,i,-286,i,i,16*,-22,-14,
COc1ccc(C(=O)N2CCC(C)(C(=O)NS(=O)(=O)C3CC3)C2)c(OC)c1 (stereo not given),5,0,4,4,0,/,/,
